Compound activity from PubChem BioAssay.
SARS PLpro yeast: inhibitors of SARS-CoV papain-like protease in yeast. S. cerevisiae expressing SARS-CoV PLpro, growth rescue. Potency, µM (series often up to 32.9 µM), usual class: activators. 330,000 tested, 0.19% active; calls by dose curve; further: nearly all actives have a fitted effect of over 55% in size
HCMV inh: inhibitors of human cytomegalovirus; activity change, negative = inhibition, % at 57.5 µM; HFF cells, HCMV-luciferase reporter, 72 h; active compounds read low; 410,000 tested, 4.5% active; AID 1259415; in the data active means activity change below about -60%; inconclusive means no clear call, values can overlap the other calls; inactive means above about -39%
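After 16 h attachment at 37C, HFF cells received test compound and HCMV-luciferase (1 PFU/cell); reporter luminescence read 72 h later, data normalized against buffer-only and known inhibitor Salinomycin.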
LASV entry inh: inhibitors of Lassa virus binding or cell entry; Potency, µM (titrated, usually from 37.9 µM), usual class: inhibitors; Lassa virus pseudotype entry inhibition, cell reporter; AID 540256; 300,000 tested, 1.2% active; calls by dose curve; tested in HEK293 cells; further: nearly all actives have a fitted effect of over 50% in size
FMDV inh: foot and mouth disease virus antiviral activity | FMDV antiviral cell-based qHTS | Potency, µM (titrated, usually from 57.9 µM), actives largely listed as inhibitors | 410,000 tested, 1.2% active | AID 1159524; calls by dose curve; tested in HEK293T cells; further: read-out not given here; nearly all actives have a fitted effect of over 45% in size
HCV inh: HCV inhibition. Potency, µM (highest dose often 41.8 µM), actives largely listed as inhibitors. AID 651820. 340,000 tested, 3.4% active. Huh7.5.1 HCVcc-Cre infection, luciferase reporter, 44 h; active means well fitted inhibition curve with a large enough effect; inconclusive means small, poorly fitted or top-dose-only effect, or another doubt; inactive means no such curve, though single readings can be large or run the other way
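Whole-lifecycle infectious HCVcc-Cre system; cells 1,000/well, compound then virus (~0.5 moi) added 4 h after plating, 44 h culture. Luciferase read 15 sec following 15 min substrate incubation, room temp.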
Marburg entry inh: blocks Marburg virus binding to or entry into cells; Marburg virus pseudotyped entry inhibition, cell reporter; Potency, µM (top dose mostly 37.8 µM), most hits filed as inhibitors; 300,000 tested, 1.8% active; calls by dose curve; tested in HEK293 cells
Numbers stand for hits; – = inactive; ? = inconclusive; · = no result shown. Most compounds without a hit are left out; they make up all but 8% or so of the library.

SMILES	SARS PLpro yeast	HCMV inh	LASV entry inh	FMDV inh	HCV inh	Marburg entry inh
Cc1cccc(NC(=O)CSc2nc3ccccc3nc2N2CCCC2)c1	–	?	·	–	?	·
Cc1ccc(S(=O)(=O)NN2C(=O)c3ccccc3NC2c2ccccn2)cc1 (stereo not given)	–	–	?	–	?	7.9µM
CCOC(=O)[C@]12C[C@]3(OC)CCN(C(=O)N[C@@H]1c1ccccc1)[C@@H]32	·	·	–	·	·	–
Cc1cc(S(=O)(=O)N(Cc2ccc(C(C)C)cc2)CC2CCCO2)ccc1-n1cnnn1 (stereo not given)	–	-77.2	?	·	?	?
CCOC(=O)/C(=C\c1cccc(O)c1)c1nc2sc(C)c(C)c2c(=O)[nH]1	–	-99.4	?	11.2µM	–	?
Cc1cc(C(=O)Nc2cccc(NC(=O)c3ccco3)c2)ccc1[N+](=O)[O-]	–	-82	–	–	?	–
COC(=O)[C@]12CCCCC=C1N(Cc1ccc3c(c1)OCO3)C(=O)[C@H](CC(=O)N1CCCC1)C2	·	–	·	–	·	·
CCC(=NCCCn1ccnc1)c1c(O)n(-c2ccccc2)c(=O)[nH]c1=O	–	–	–	–	–	–
Cc1ccnc(NC(=O)c2ccc(Cl)s2)c1	–	·	·	–	–	·
C=CCc1ccc(OCC(O)CN2CCC(Cc3ccccc3)CC2)c(OC)c1 (stereo not given)	–	–	13µM	–	6.3µM	?
Cc1cc2c(c(-c3nc4ccccc4s3)c1)OC(CNC(=O)c1occc1C)C2 (stereo not given)	·	·	·	–	·	·
CCOC(=O)c1nc2sc(C)c(C)c2c(=O)[nH]1	–	–	–	–	–	–
CN1CCN(/N=C/c2ccc(-c3ccccc3)cc2)CC1	–	-85.5	?	–	–	?
Cc1cc(C)c(C(=O)OCc2csc(CC(=O)Nc3ccccc3C)n2)c(C)c1	–	–	·	?	?	·
O=C(Nc1ccc(C(=O)O)cc1)Nc1ccc([N+](=O)[O-])cc1	–	–	–	–	–	–
N#Cc1ccccc1S(=O)(=O)N1CCC(Oc2ccc(-n3cnnn3)cc2)CC1	·	–	?	?	·	?
CC(=O)Oc1ccccc1C(=O)C=Cc1cccc([N+](=O)[O-])c1	·	-77.0	?	28.2µM	?	?
Cc1cccc(Nc2nc(N)c([N+](=O)[O-])c(NCc3ccco3)n2)c1	–	–	–	?	?	?
COc1ccc(CCNC(=O)c2cc(C(=O)c3cc(C)ccc3O)cn(CCc3ccc(OC)cc3)c2=O)cc1	–	–	2.8µM	–	?	?
CCc1ccc(-c2cc(C)no2)cc1S(=O)(=O)NCc1ccccc1OC	–	–	·	–	–	·
COc1cc(C)c(CN2CCOc3ccc(C(O)c4cccnc4)cc3C2)cc1C (stereo not given)	·	·	·	–	·	·
Cc1cc(C)c(-c2csc(NC(=O)c3n[nH]c(=O)c4ccccc34)n2)c(C)c1	–	-72.7	?	?	?	?
COc1ccc2c(c1)c(CC(=O)Nc1ccc(C(C)=O)cc1)c(C)n2C(=O)c1ccc(Cl)cc1	–	–	?	–	–	?
CC1(C)CC(=O)C(C=NCCN2CCN(CC(=O)Nc3ccc(Cl)cc3)CC2)=C(O)C1	–	–	–	–	12.6µM	–
CC(C(=O)N(C)C1CCS(=O)(=O)C1)N1C(=O)/C(=C/c2ccco2)SC1=S (stereo not given)	–	-93.1	·	–	–	·
SMILES	SARS PLpro yeast	HCMV inh	LASV entry inh	FMDV inh	HCV inh	Marburg entry inh
COC(=O)c1c(OCc2ccccn2)cc(=O)n2c1CCN(Cc1ccc3nsnc3c1)CC2	·	·	·	–	·	·
Cc1ccc(NC(=O)c2c(C(F)(F)F)nn(C)c2SCc2cccc(C(F)(F)F)c2)cc1C	–	-88.1	?	–	?	?
CCOC(=O)c1c(-c2ccc(C)cc2)csc1NC(=O)CCN1CC(C)OC(C)C1 (stereo not given)	–	–	?	28.2µM	–	?
COc1ccc(-c2nc(-c3ccccc3)c(-c3cc([N+](=O)[O-])ccc3C)[nH]2)cc1OC	–	-80	?	–	16µM	?
Cc1ccc(-c2csc(N3CCC[C@@H]3C(=O)NCCn3c([C@H](C)N)nc4ccccc43)n2)cc1	·	–	·	·	·	·
COc1ccc(C)cc1-n1c(=O)c2ccccc2c2ccccc2c1=O	–	?	–	25µM	–	–
CNC(=S)N/N=C/c1cc(Br)c(OCc2ccncc2)c(OC)c1	–	–	·	–	–	·
Cc1ccc(NNC(=O)c2ccno2)c(C)c1	–	–	?	–	?	8.9µM
